SMILES strings stand for the structures. Records with an inconclusive call do not appear. The source made the active and inactive calls. The call rests on the fitted dose curve; in most records, active means well fitted inhibition curve with a large enough effect; inconclusive means small, poorly fitted or top-dose-only effect; inactive means no such curve, though single readings can be large or run the other way.

39 compounds from PubChem BioAssay (NCATS) can be followed below.
On the % scale 0 is the no-effect control and ±100 the full control effect.

For one assay, the system named is Zika virus NS2B-NS3 protease (unlinked complex). As to the kind of experiment: Primary screen GU Rhodamine qHTS for Zika virus inhibitors: Unlinked NS2B-NS3 protease assay (AID 1347159). Further: nearly all actives have a fitted effect of over 60% in size. The conditions noted are these: Recombinant ZIKV NS2B-NS3 protease, Rhodamine110 substrate fluorescence; series mostly up to 107 µM; activity change, negative = inhibition: at the top concentration. The essentials: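 Unlinked NS2B/NS3, 25 nM; Rhod110 peptide, 1.5 microM; compounds, up to 114 microM. Reaction run 15 min at RT in 10 mM Tris-HCl pH 8.0, 0.01% Tween 20; kinetic fluorescence change fitted with a 4-parameter Hill model.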
With `CCN(CC)C(=O)C(c1ccccc1)N1CCN(c2ccc(NC(=O)c3ccccc3-c3cccnc3)cc2F)CC1` (configuration not stated), the “activity change, negative = inhibition” value is 6.49% (inactive). Turning to `C/C(=C\CO[C@@H]1O[C@H](CO[C@H]2OC[C@](O)(CO)[C@H]2O)[C@@H](O)[C@H](O)[C@H]1O)C(C)(C)O`, the “activity change, negative = inhibition” value was 11.1% [at 57.1 µM] (inactive). Consider `NC(=O)c1cccc2[nH]c(-c3ccc(C4CCCN4)cc3F)nc12` (configuration not stated), for which the “activity change, negative = inhibition” value was 8.85% (inactive).

Another assay deals with Zika virus NS2B-NS3 protease (linked construct). As to the kind of experiment: Primary screen NINDS Rhodamine qHTS for Zika virus inhibitors (AID 1347160). Further: nearly all actives have a fitted effect of over 55% in size. The conditions noted are these: purified NS2B-NS3 protease, Rhodamine110 substrate fluorescence; series mostly up to 57.1 µM; activity change, negative = inhibition: at the top concentration. The essentials:
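Single-chain NS2B-NS3 protease, 25 nM, pH 8.0; compounds preincubated 15 min. Activity: Rhodamine110 release from 1.5 microM substrate over 15 min, room temperature, data fitted to 4-parameter Hill.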
For orientation: Quantitative high-throughput screening tests each substance at several concentrations.
For `C=C1C(=O)O[C@@H]2C[C@H](C)[C@@H]3CC(=O)[C@H](O)[C@@]3(C)C[C@H]12`, the outcome was inactive. Consider `C/C1=C/CCC2=CC(OC2=O)C(C)(C)/C=C/C1=O` (configuration not stated), for which the “activity change, negative = inhibition” value was -3.33% (inactive). For `C[C@H]1[C@H](/C=C/c2ccc(-c3ccccc3C#N)cn2)[C@@H]2[C@@H](C)OC(=O)[C@@H]2C[C@@H]1C`, the outcome was inactive. For `COc1ccc(NC(=O)c2ccc(-c3ccc(C(=N)N)cc3C)cc2)cc1N1CCN(C)CC1`, the “activity change, negative = inhibition” value was 118% (inactive). As for `N#Cc1cnc2c(Cl)cc(NCc3cn(CCN4CCCCCC4)nn3)cc2c1Nc1ccc(F)c(Cl)c1`, the “activity change, negative = inhibition” value was 49% (inactive).

On to `COc1cc(Br)c(S(=O)(=O)Nc2ccc(Cl)c(O[C@@H]3CCN(C)C3)c2)cc1OC`, for which the outcome was inactive.

Take `CN1CCN(S(=O)(=O)c2ccc(-c3cnc(N)c(C(=O)Nc4cccnc4)n3)cc2)CC1`: the “activity change, negative = inhibition” value was -0.518% [at 33.1 µM] (inactive). On to `CCC(C)C(=O)OC1C(C)C2(O)C(C=C(CO)CC3(O)C(=O)C(C)=CC32)C2C(C)(C)C12OC(=O)C(C)C` (configuration not stated), for which the “activity change, negative = inhibition” value is -5.82% [at 33.1 µM] (inactive). With `COc1ccccc1N1CCN(CC(C(=O)NC(C)(C)C)c2ccccc2)CC1` (configuration not stated), the “activity change, negative = inhibition” value was 75.8% (inactive). With `CC(=O)O[C@H]1C[C@@](O)(C(C)C)[C@@H]2[C@@H](OC(=O)c3ccc(O)cc3)CC(C)=CC[C@@]12C`, the “activity change, negative = inhibition” value is -22% [at 33.1 µM] (inactive). `COc1cc2nc(C3CC3)nc(N3CCN(c4ccccc4OC)CC3)c2cc1OC`: the “activity change, negative = inhibition” value was 29.4% (inactive).

As to `CC(CCC1(O)OC2CC3C4CC=C5CC(O[C@@H]6O[C@H](CO)[C@@H](O[C@@H]7O[C@@H](C)[C@H](O)[C@@H](O)[C@H]7O)[C@H](O)[C@H]6O[C@@H]6O[C@@H](C)[C@H](O)[C@@H](O)[C@H]6O)CCC5(C)C4CCC3(C)C2C1C)CO[C@@H]1O[C@H](CO)[C@@H](O)[C@H](O)[C@H]1O` (some centres not stated), the “outcome” value is “inactive [at 15.1 µM]”.

Regarding `C[C@H](Oc1cc(-c2cnn(C3CCNCC3)c2)cnc1N)c1c(Cl)ccc(F)c1Cl`, the “activity change, negative = inhibition” value was 317% (inactive). For the compound `Cc1ccc(NC(=O)N2CCN(c3nc(N)nc4sc(-c5cccnc5)nc34)CC2)cc1`, the “activity change, negative = inhibition” value was 11.2% (inactive).

With `COc1ccc(Cl)c(Nc2ncnc3cc(OCC4CCN(C)CC4)c(OC)cc23)c1`, the “activity change, negative = inhibition” value is 67.1% (inactive). Turning to `O=C(c1ccccc1)c1c(O)cc(O)cc1O[C@@H]1O[C@H](CO)[C@@H](O)[C@H](O)[C@H]1O`, the “activity change, negative = inhibition” value is -2.83% [at 33.1 µM] (inactive). As to `COc1cccc(-c2cc(F)ccc2C2Cc3nc(N)nc(C)c3C(=O)N2)n1` (configuration not stated), the call was inactive. On to `C=C1CC(=O)C2OC2(C)CC2OC(=O)C(=C)C2C(O)C1OC(=O)/C(C)=C\C` (configuration not stated), for which the “activity change, negative = inhibition” value was 11.8% [at 33.1 µM] (inactive). With `CCc1c[nH]c2ncnc(N3CC[C@](N)(CNC(=O)c4ccc(F)cc4F)C3)c12`, the “activity change, negative = inhibition” value was 16.6% (inactive). Regarding `CCN(c1cc(-c2ccc(CN3CCOCC3)cc2)cc(C(=O)NCc2c(C)cc(C)[nH]c2=O)c1C)C1CCOCC1`, the “activity change, negative = inhibition” value was -15.9% (inactive). For `C=C1CC[C@@H]2[C@](C)(CO)[C@H](O)CC[C@@]2(C)[C@@H]1C/C=C1/C(=O)OCC1OC(=O)/C(=C/CO)C(O)C[C@@H]1C(=C)CC[C@@H]2[C@](C)(CO)[C@H](O)CC[C@]21C` (some centres not stated), the “outcome” value is “inactive [at 15.1 µM]”.

Consider `COc1cc2nc(N3CCN(C(=O)COc4c(OC)cccc4C(C)C)CC3)nc(N)c2cc1OC`, for which the compound was classed as inactive.

As to `CN(C)N(C)C(=O)[C@@]1(Cc2ccccc2)CCCN(C(=O)[C@@H](Cc2c[nH]c3ccccc23)NC(=O)C(C)(C)N)C1`, the “activity change, negative = inhibition” value is 12.7% (inactive).

For the compound `Cc1cc(C)nc(SCC(=O)Nc2ncc(Cc3cccc4ccccc34)s2)n1`, the “activity change, negative = inhibition” value was 21.2% (inactive). On to `N#Cc1cc(-c2ccnc(Nc3ccc(N4CCOCC4)cc3)n2)ccc1OC1CCOCC1`, for which the “activity change, negative = inhibition” value was 19% (inactive).

As to `CC(=O)OC1CC2(C)C(CCC(C)C23Cc2c(O)cc(CO)c(C=O)c2O3)C(C)(C)C1O` (configuration not stated), the “outcome” value is “inactive [at 33.1 µM]”. As for `O=C(NC1CCN(CCCCC2(C(=O)NCC(F)(F)F)c3ccccc3-c3ccccc32)CC1)c1ccccc1-c1ccc(C(F)(F)F)cc1`, the “activity change, negative = inhibition” value is 210% (inactive). As for `COc1ccc(C2(CNC(=O)c3ccc(NC(=O)c4ccco4)cc3)CCOCC2)cc1`, the “activity change, negative = inhibition” value is 15.3% (inactive).

As for `CCCCC1CCC(c2nc(-c3ccncc3)no2)CC1` (configuration not stated), the “activity change, negative = inhibition” value is 35.6% (inactive). The same measure, in the same setting: as for `CC(C)(C)c1ccc(C(=O)Nc2cn3cc(-n4ccnc4)ccc3n2)cc1`, the figure is 88.1% (inactive).

Turning to `Cc1ccccc1CN1CCn2c1nc1c(c2=O)CN(Cc2ccccc2)CC1`, the result was inactive. Regarding `Cc1nc(NC(=O)N2CCCC2C(N)=O)sc1-c1ccnc(C(C)(C)C(F)(F)F)c1` (configuration not stated), the “activity change, negative = inhibition” value was 12.7% (inactive). On to `CC(=O)Nc1cccc(-c2csc(Nc3cc(C)ccn3)n2)c1`, for which the compound was called inactive. Turning to `Nc1nc2c(c(N3CC[C@@H](N)C3)n1)CCCc1ccccc1-2`, the “activity change, negative = inhibition” value is 59.6% (inactive). As to `CCCCNc1ncc(C(=O)NCc2ccc(-n3ccnc3)cc2)c(NC2CCC(O)CC2)n1` (configuration not stated), the “activity change, negative = inhibition” value was 62.9% (inactive). Same read-out and setting: the same measure for `COc1ccc(N2CCN(C(=O)c3cc4c(s3)-c3ccccc3S(=O)(=O)C4)CC2)cc1`: 7.45% (inactive); for `CCN(CC)C(=O)C(c1ccccc1)N1CCN(c2ccc(NC(=O)c3ccccc3-c3cccnc3)cc2F)CC1` (configuration not stated): 43.2% (inactive); for `C/C(=C\CO[C@@H]1O[C@H](CO[C@H]2OC[C@](O)(CO)[C@H]2O)[C@@H](O)[C@H](O)[C@H]1O)C(C)(C)O`: 15.7% [at 33.1 µM] (inactive). Take `NC(=O)c1cccc2[nH]c(-c3ccc(C4CCCN4)cc3F)nc12` (configuration not stated): the “activity change, negative = inhibition” value was 42.3% (inactive).
